# Bioassay records: PubChem BioAssay, National Center for Advancing Translational Sciences (NCATS)
# Hits are enriched below; roughly 2.3% of the tested compounds scored in any of these assays.
# HTT cytoprotect: protects HTT-Q103 PC12 cells, measured by ATP; PC12 HTT-Q103 induced, cytoprotection, ATP luminescence, 40 h; Potency, µM (highest dose often 56.4 µM), hits mostly activators; hit rate 0.14% among 230,000; AID 1471; note: nearly all actives have a fitted effect of over 45% in size
#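 Compounds were screened for protection of PC12 cells against cell death after tebufenozide induction (100 nM final) of mutant Huntingtin exon 1 (Q103) fused to GFP.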
# RGS12 GoLoco inh: RGS12 GoLoco-Gai1 interaction inhibition. P63096. Gai1:RGS12 GoLoco peptide FP, rhodamine, 10 min. Potency, µM (top dose mostly 61.6 µM), most hits filed as inhibitors. hit rate 0.44% among 230,000; active = well fitted inhibition curve with a large enough effect, not every such curve was filed as active; inactive = no such curve, though single readings can be large or run the other way; note: nearly all actives have a fitted effect of over 30% in size
# Target sequence (P63096 whole entry, looked up): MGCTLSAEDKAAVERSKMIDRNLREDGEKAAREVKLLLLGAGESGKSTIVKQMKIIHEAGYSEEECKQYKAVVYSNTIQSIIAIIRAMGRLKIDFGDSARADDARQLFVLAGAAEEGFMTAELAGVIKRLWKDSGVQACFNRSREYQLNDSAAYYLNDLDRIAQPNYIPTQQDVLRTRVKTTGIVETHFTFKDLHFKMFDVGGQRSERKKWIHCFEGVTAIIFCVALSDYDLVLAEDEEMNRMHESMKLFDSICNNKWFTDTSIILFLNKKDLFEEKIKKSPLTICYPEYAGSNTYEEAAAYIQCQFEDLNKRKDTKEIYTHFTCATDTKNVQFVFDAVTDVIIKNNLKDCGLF
# HttQ103 aggreg: reduces HttQ103-GFP aggregates in PC12 cells. Potency, µM (top dose mostly 46.1 µM), hits mostly inhibitors. hit rate 1.1% among 220,000. PC12 HttQ103-GFP aggregates, Acumen cytometry, 40 h; note: nearly all actives have a fitted effect of over 60% in size
#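 Inducible Q103 Huntingtin exon 1–GFP PC12 line, 1500 cells/well in phenol red free DMEM with 5% equine and 5% calf serum. Tebufenozide 100 nM induced expression; compounds titrated; aggregates quantified by cytometry.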
# Coupling enz: coupling enzyme interference in Giardia aldolase counter-screen; AID 2472; activity change, negative = inhibition, % at 58.2 µM, hits read low; coupling enzyme system counterscreen, AmpLite Red fluorescence; hit rate 0.67% among 290,000; in the data active = activity change below about -30%
#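 Final compound at 57.5 uM, incubated 10 min at RT with coupling enzyme reagent (glyceraldehyde-3-phosphate), then 20 min with substrate and AmpLite Red detection. Fluorescence read at 525/598 nm; tests interference with the coupling assay, not aldolase inhibition.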
# KDM4E inh: inhibitors of human JMJD2E histone demethylase; Potency, µM (top dose mostly 57.1 µM), usual class: inhibitors; hit rate 1.6% among 230,000; AID 2147; B2RXH2; JMJD2E catalytic domain, FDH-coupled NADH fluorescence (FDH is formaldehyde dehydrogenase); note: nearly all actives have a fitted effect of over 50% in size
# Target sequence (B2RXH2 1-337 limits assumed): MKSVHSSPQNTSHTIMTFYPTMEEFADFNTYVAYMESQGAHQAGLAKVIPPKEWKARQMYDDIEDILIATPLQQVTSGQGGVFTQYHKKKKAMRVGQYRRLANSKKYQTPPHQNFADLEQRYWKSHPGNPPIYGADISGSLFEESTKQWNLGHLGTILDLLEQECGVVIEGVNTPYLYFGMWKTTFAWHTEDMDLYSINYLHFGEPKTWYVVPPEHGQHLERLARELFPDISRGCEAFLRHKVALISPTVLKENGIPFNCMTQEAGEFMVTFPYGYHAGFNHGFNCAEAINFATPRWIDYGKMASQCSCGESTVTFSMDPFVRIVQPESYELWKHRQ
# VDR inh: inhibitors of human vitamin D receptor. P11473. VDR-SRC2-3 peptide fluorescence polarization, 2 h. Potency, µM, hits mostly inhibitors. hit rate 0.93% among 400,000. AID 504847
#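 Inhibition of the VDR/SRC2-3 peptide interaction is quantified by fluorescence polarization. Compounds (23 nl, pintool) incubate with the reagents for 2 hours at ambient room temperature.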
# Numbers stand for hits; 0 = inactive; ? = inconclusive; - = not tested or not shown; ! = not active in a repeat; [ ] = another dose, or the depositor's remark. Unless noted, calls come from the whole dose curve; as a rule, active = well fitted curve in the direction sought with a large enough effect; inconclusive = small, poorly fitted or top-dose-only effect, or another doubt; inactive = no such curve, though single readings can be large; an effect the other way counts as inactive or inconclusive.
SMILES,HTT cytoprotect,RGS12 GoLoco inh,HttQ103 aggreg,Coupling enz,KDM4E inh,VDR inh
COc1ccccc1NC(=O)NC1(C(=O)N2CCCCC2)CCCCC1,-,-,-,0,-,0
O=C(CSc1cn(CC(=O)N2CCCCC2)c2ccccc12)Nc1ccccc1F,-,-,-,-,-,0
COc1ccc(Cc2ccccc2C(=O)O)c2ccccc12,0[10 µM],0[14.2 µM],-,-,-,-
C[C@@H](Cc1ccccc1)Nc1ncnc2c1ncn2[C@@H]1O[C@@H](CO)[C@H](O)[C@@H]1O,0[1.9 µM],-,-,-,-,-
COCc1[nH]c(=S)c(C#N)cc1C(=O)OC,0[10 µM],0,0[9.22 µM],0,25µM,?
N[C@@H](Cc1ccc(O)c(I)c1)C(=O)O,-,0,0,0,0,0
COc1ccccc1N1CCN(S(=O)(=O)c2cc(C(=O)Nc3ccc(Oc4ccccc4)cc3)ccc2F)CC1,-,-,-,-,-,0
COc1ccc2[nH]cc(CCNc3cc(-c4ccoc4)ncn3)c2c1,0,0,-,0,0,?
CSc1cccc(CNC(=O)C2CCC(=O)N(CCCN3CCCC3=O)C2)c1 (centres undefined),-,-,-,-,-,0
CCC(COC)Oc1cc(NCc2ccccc2)c2ncn(C(C)C)c2c1 (centres undefined),-,-,-,-,-,22µM
COc1cc2cc(CN(Cc3nnnn3Cc3ccco3)C3CCCCC3)c(=O)[nH]c2cc1OC,0,0,0,-33,?,0
CSC1=NSC2=NC(=O)/C(=C\c3ccc(OC(=O)c4ccco4)cc3)C(=N)N12,-,-,-,0,-,0
CCCCCCc1c(O)c2ccccc2[nH]c1=O,0[10 µM],0,0,0,?,0
Cc1onc(C(=O)Nc2c(C)n(C)n(-c3ccccc3)c2=O)c1[N+](=O)[O-],0[10 µM],0,0[9.22 µM],-31.4,?,0
N#Cc1nc(-c2ccc(COc3ccc(Cl)cc3)o2)oc1N1CCC(C(N)=O)CC1,-,-,-,-,-,0
N#CCCCN1C(=O)C(=C(C#N)C#N)c2ccccc21,0[10 µM],0,0[9.22 µM],-35.2,0,?
Cc1cc(=O)oc2c(O)c(O)ccc12,-,0,-,-36,2.2µM,71µM!
Cc1cccc(-c2nnc3sc(-c4ccccc4C)nn23)c1,0[0.074 µM],0,11.2µM,0,0,0
Cc1ccc(NC(=O)CN(C)Cc2c(O)ccc3ccccc23)cc1,-,-,-,0,-,79µM
O=C1C=C(O)c2c(O)cccc2C1=O,0[10 µM],0,0[9.22 µM],0,6.3µM,-
Cc1onc(-c2ccccc2)c1C(=O)N(Cc1ccco1)Cc1cccs1,0,0,?,-35,0,0
Cc1ccc2[nH]c3c(c2c1)CN(C(=O)CN1CC(C)OC(C)C1)CC3 (centres undefined),0,0,0,-33,0,0
O=C(O)/C=C/C(=O)Nc1ccc(C2(c3ccc(NC(=O)/C=C/C(=O)O)cc3)c3ccccc3-c3ccccc32)cc1,-,-,-,0,-,25µM
COC(=O)c1ccc2c(c1)N(CC(=O)Nc1ccc(C)cc1Cl)C(=O)c1ccccc1S2,-,-,-,-,-,0
CCOC(=O)c1c(NC(=O)/C=C/C(=O)O)sc(C)c1-c1ccc(F)cc1,0[10 µM],0,0[9.22 µM],0,0,22µM
SMILES,HTT cytoprotect,RGS12 GoLoco inh,HttQ103 aggreg,Coupling enz,KDM4E inh,VDR inh
COC(=O)c1ccccc1NC1=C/C(=N\S(=O)(=O)c2cccs2)c2ccccc2C1=O,0,0,?,0,?,?
O=C1C(Cl)=C(Nc2ccc3cn[nH]c3c2)C(=O)c2ccccc21,0[10 µM],7.9µM,4µM,-36,10µM,?
COc1ccc(/C=N/NC(=O)COc2ccc3ccccc3c2)c(C(=O)O)c1OC,0[10 µM],0,0,0,0,79µM
CCCCn1nnc(NC(=O)c2sc3cc(Cl)ccc3c2Cl)n1,0,0,0.63µM,0,0,0
Cc1cc(C(=O)CSc2nc3ccccc3c(=O)n2C)c(C)n1Cc1ccc2c(c1)OCO2,0,0,1µM,0,0,0
Fc1ccccc1N1CCN(c2nccn3nc(-c4ccc(Br)cc4)cc23)CC1,-,-,-,-,-,0
O=c1cc(-c2ccccc2)oc2ccccc12,0,0,-,-,-,0
CCN(CC)S(=O)(=O)c1cc(NC(=O)COC(=O)c2sc3ccccc3c2Cl)ccc1C,0[10 µM],0,0,0,0,0
CCOC(=O)c1nc(N)c(C(=O)OCC)[nH]1,0,0,3.5µM,0,?,0
C[C@H]1CN([C@@H](C)CO)C(=O)c2cc(NS(=O)(=O)c3ccc(Cl)cc3)ccc2O[C@@H]1CN(C)CC1CCCCC1,-,-,-,-,-,89µM
O=C(O)CN1C(=O)/C(=C/c2ccc(SCc3ccccc3)o2)SC1=S,0,0,0,-55,?,?
CC(C)CC(=O)Nc1ccc(C(=O)NNC(=S)NC(=O)C2CCCCC2)cc1,0,0,10µM,0,?,0
CC(C)C[C@H](NC(=O)[C@@H](Cc1c[nH]c2ccccc12)NC(=O)[C@@H](Cc1ccc(O)cc1)NC(=O)[C@@H](CO)NC(=O)[C@@H](Cc1c[nH]c2ccccc12)NC(=O)C(Cc1cnc[nH]1)NC(=O)C1CCC(=O)N1)C(=O)N[C@@H](CCCN=C(N)N)C(=O)N1CCC[C@@H]1C(=O)NCC(N)=O (some centres undefined),0,-,0,-,-,0
COc1cccc(/C=N/NC(=O)CNC(=O)c2cccs2)c1O,0[10 µM],0,0[9.22 µM],0,8.9µM,0
CCOc1ccccc1CNC(=O)CCCN1C(=O)c2cccnc2Oc2ccc(Cl)cc21,-,-,-,-,-,0
O=C(O)c1cccc(S(=O)(=O)Nc2ccc3oc(=O)sc3c2)c1,0,0,0,0,?,89µM
Cc1cc(Nc2ccccc2)n(-c2ccccc2)n1,0,0,0,0,0,0
COC(=O)c1cc(CSc2nnc(NC3CCCCC3)s2)oc1C,0,0,28µM,0,0,0
CSS(=O)(=O)c1cccc2cccnc12,0[10 µM],0,0[9.22 µM],0,2.5µM,11µM
Cc1ccc(-n2c(C)cc(/C=N/Nc3ccc([N+](=O)[O-])cn3)c2C)cc1,0,3.55µM,0,0,0,0
COc1ccc(NC(=O)c2ccc(N3CCOCC3)nc2)cc1,-,-,-,-,-,0
O=C1CC(c2ccco2)CC(O)=C1C=Nc1cc(Cl)ccc1Cl (centres undefined),0[10 µM],0,?,0,0,0
O=C(CNC(=O)c1ccco1)N/N=C/c1cc(Br)ccc1O,-,-,-,0,-,0
O=C(Nc1nc(-c2ccccn2)cs1)c1ccco1,0,0,?,0,?,0
COc1cc(/C=C(\C#N)C(=O)NC2CCCCC2C)ccc1OS(=O)(=O)c1ccc(C)cc1 (centres undefined),0[10 µM],0,?,0,?,79.4µM
C/C(CC1CC(C)(C)OC1=O)=N\NC(N)=S (centres undefined),0[10 µM],0,0[9.22 µM],0,?,0
CCn1c(O)c(/C=N/N=C2CCCCC2)c2cc(C3=NNC(=O)CC3)ccc21,0[10 µM],0,0[9.22 µM],-34.8,?,0
CCOc1cc(C(=O)Nc2ccc3oc(-c4ccc(CC)cc4)nc3c2)cc(OCC)c1OCC,-,-,-,-,-,0
COC(=O)C1=C(C)Nc2ccc(C)cc2S1,0,0,0,0,0,70.8µM
Cc1cc(C(=O)CSc2nnc(-c3ccccc3)n2Cc2ccc3c(c2)OCO3)c(C)n1C,0[0.074 µM],0,0,0,0,0
